Sampled rows, rich in hits. Any-hit rate of the full collection: about 10%.
CtBP-E1A blk = qHTS Assay for Inhibitors of the CtBP/E1A Interaction; AlphaScreen GST-E1A/His-CtBP binding, 1536-well; active compounds read low; activity change, % (test concentration not listed); 340,000 tested, 0.49% active; AID 651724, 2012; in the data active = activity change below about -65%; inconclusive = mostly about -30% to -63%
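Homogeneous bead-based format: GST-tagged E1A captured on glutathione donor beads, His-tagged CtBP on nickel acceptor beads; compounds precede bead addition by 2 h at 37 °C.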
G9a block = qHTS Assay for Inhibitors of Histone Lysine Methyltransferase G9a | Histone-lysine N-methyltransferase EHMT2 (Homo sapiens), Q96KQ7 | G9a H3K9 monomethylation, AlphaScreen, 2 h | Potency, µM (doses to about 102 µM), actives largely listed as inhibitors | 350,000 tested, 8.8% active | AID 504332, 2011; note: nearly all actives have a fitted effect of over 75% in size
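Quantitative HTS format: methyltransferase activity on a biotin-tagged H3K9 peptide is measured by AlphaScreen, using a rabbit anti-monomethyl-H3K9 antibody with streptavidin donor and anti-IgG acceptor beads. Final levels are 20 nM enzyme, 500 nM peptide, 20 uM SAM; 2 h RT.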
JMJD2A Tudor inh = qHTS Assay for Inhibitors of JMJD2A-Tudor Domain; Lysine-specific demethylase 4A (Homo sapiens), O75164; AlphaScreen JMJD2A-Tudor / H3K4me3 peptide binding; Potency, µM (titrated, usually from 114 µM), most hits filed as inhibitors; 390,000 tested, 4.4% active; AID 504339, 2011; note: nearly all actives have a fitted effect of over 50% in size
Six1-Eya2 inh = qHTS Assay for Inhibitors of the Six1/Eya2 Interaction; Homeobox protein SIX1 (Homo sapiens) + Protein phosphatase EYA2 (Homo sapiens), …; AlphaScreen GST-Six1/His-Eya2 binding, biochemical; active compounds read low; activity change, % (no concentration beside the values); 360,000 tested, 0.56% active; AID 651725, 2012; in the data active = activity change below about -65%; inconclusive = mostly about -30% to -63%
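GST-Six1 + His-Eya2 (5X stock: 250/500 nM); Tris pH 8.0, 300 mM NaCl, 0.05% BSA, 0.02% Tween 20; GSH donor/Ni acceptor beads; 1 h 37 °C dark; AlphaScreen readout.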
HP1b chromo inh = HTS for Inhibitors of HP1-beta Chromodomain Interactions with Methylated Histone Tails; Chromobox protein homolog 1 (Homo sapiens), P83916; AlphaScreen HP1-beta / biotin-H3K9me3 peptide binding; Potency, µM (doses to about 114 µM), actives largely listed as inhibitors; 390,000 tested, 0.56% active; note: nearly all actives have a fitted effect of over 70% in size
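AlphaScreen: HP1-beta (50 nM) preformed 30 min with biotin-H3(1-18)K9me3 peptide (50 nM) in PBS pH 7.4, 0.01% Tween-20. Compound added for 30 min at RT, then streptavidin donor/nickel chelate acceptor beads (10 ug/mL) for 30 min.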
BAZ2B inh = qHTS Assay for Inhibitors of BAZ2B | 360,000 tested, 4.4% active | AlphaScreen BAZ2B-H3K14Ac peptide displacement | Bromodomain adjacent to zinc finger domain protein 2B (Homo sapiens), Q9UIF8 | Potency, µM (top dose mostly 114 µM), usual class: inhibitors; note: nearly all actives have a fitted effect of over 60% in size
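Inhibition is scored as reduced AlphaScreen emission. The BAZ2B/b-H3(5-23)K14Ac complex (50 nM each) in PBS pH 7.4, 0.01% Tween-20 meets compound (up to 110 uM) for 30 min at RT before bead addition.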
Numbers stand for hits; - = inactive; ? = inconclusive; . = not tested or not shown; [ ] = dose if it differs, or a comment. Unless noted, calls come from the whole dose curve; as a rule, active = well fitted inhibition curve with a large enough effect; inconclusive = small, poorly fitted or top-dose-only effect; inactive = no such curve, though single readings can be large or run the other way.

SMILES	CtBP-E1A blk	G9a block	JMJD2A Tudor inh	Six1-Eya2 inh	HP1b chromo inh	BAZ2B inh
CCOC(=O)C1=C(C)NC(C)=C(C(=O)OCC)C1c1ccco1	.	.	-	-	-	-
C/C(=N\NC(=O)c1c(C)nc2ccccn12)c1ccc(O)cc1O	-	-	-	-	-	1.8µM
O=C(N/N=C/c1ccoc1)c1ccc(Br)cc1	-	-	-	-	-	?
Nc1cccc(Cl)c1N1CCOCC1	-	-[0.0925 µM]	20µM	-	?	-
CCOC(=O)c1c(-c2ccccc2)csc1NC(=O)c1cc(-c2ccc(Cl)cc2)on1	.	18µM	-	.	-	-
COc1ccc(-n2c(/C=C/c3cccc4ccccc34)nc3ccccc3c2=O)cc1OC	.	-	-	.	-	-
O=C(COC(=O)COc1ccccc1)NC1CCCc2ccccc21 (stereo unspecified)	.	-	-	-	-	-
CCN(CC)CCNCc1ccc(-c2ccc(Cl)cc2)o1	-	50µM	?	-	-	?
COc1ccc(OC)cc1	-	.	-	-	-	.
COc1ccc(CN2C(=O)CN=C2Nc2cc(C)ccc2C)cc1	-	?	-	-	-	?
COc1ccc(S(=O)(=O)Nc2ccccc2OC)cc1C	-	-	-	-	-	-
COc1ccc(O)c(C(=O)CC(=O)c2ccc(F)cc2)c1	-	79µM	?	-	?	?
O=S(=O)(Nc1ccc(-c2ccc(N3CCCCCC3)nn2)cc1)c1cccc(C(F)(F)F)c1	.	-	-	.	?	-
CCOC(=O)c1c(C)c(-c2ccccc2)n(CC(=O)N2CCN(C)CC2)c1C	-	71µM	-	-	-	-
S=C(NCC1CCCO1)c1ccc(Br)cc1 (stereo unspecified)	-	8.9µM	-	-	?	-
CCOCCCNC(=S)N1CCN(c2nc(-c3ccccc3)cs2)CC1	-	?	?	-	-	50.1µM
CNc1nc(OC)nc(N2CCOCC2)n1	-	-	-	-	-	-
O=C(CSc1nncc2ccccc12)Nc1cccc(C(=O)O)c1	-	.	-[11.4 µM]	-	-	?
CC(=O)N(CC1CCCO1)c1nnc(-c2ccccn2)s1 (stereo unspecified)	-	56µM	-	-	-	50µM
Cc1cc(C(=O)NNC(=O)/C=C/c2ccco2)c(C)o1	-	22µM	45µM	?	?	?
O=C(O)c1ccc(Cl)c2c1C1C=CCC1C(c1ccccn1)N2 (stereo unspecified)	.	2µM	.	.	.	25µM
O=C(O)/C(=C\C(=O)c1ccccc1)Nc1ccccc1	.	20µM	.	.	.	79.4µM
C/C(=N\NC(=O)C12CCC(C)(C(=O)O1)C2(C)C)c1ccccc1O (stereo unspecified)	?	.	-[11.4 µM]	-	-	-
O=[N+]([O-])c1cc2c(c3cccnc13)COCO2	-	.	25µM	?	?	.
O=C(COC(=O)c1ccc(C(F)(F)F)cc1)Nc1cccc(S(=O)(=O)N2CCCCC2)c1	-	10µM	-	-	-	-
CCCS(=O)(=O)NC(=O)C1(C)CCCN(C(=O)C2(c3ccc(Cl)cc3)CCCC2)C1 (stereo unspecified)	-	.	.	-	.	.
COc1cccc(C2=CC(c3ccc(N(C)C)cc3)n3ncnc3N2)c1 (stereo unspecified)	.	40µM	.	.	.	-
Cc1ccc2c(c1)c1c(n2CC(O)Cn2c(C)nc3ccccc32)/C(=N\O)CCC1 (stereo unspecified)	-	17.8µM	?	-	-	?
CCC(=O)Nc1ccc(NC(=S)NC(=O)/C=C/c2ccco2)cc1	-	-[0.501 µM]	?	-	-	-
O=C(COC(=O)c1ccccc1)NCc1ccco1	-	-	?	-	-	50.1µM

Assay outcomes as filed in PubChem BioAssay.
